Reference: PubChem BioAssay AID1508600 (Functional Genomics Laboratory (NCATS/FGL), 2020)
In all, about 53,000 sequences went through this assay and about 3,700 (7%) were called active.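 Rule for the calls: active = gene knockdowns whose robust z-score for IL-1 alpha signal is at least 2 or at most -2, so actives lie on both sides; inactive = the rest.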 The full list was thinned out, with actives kept by preference.

experiment: Components of the Cytosolic LPS Sensing Pathway: Gene Identification via Genome-wide siRNA Screen; details: RAW264.7 macrophages, IL-1a HTRF, actives lie on both sides, screened at 100 nM (by protocol), cells primed 5 h with Pam3CSK4 first;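 note: robust z of the log signal after scaling to non-targeting control siRNA wells of the plate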
Summary of the method: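 Cells (RAW264.7, 1×10^4 per well) were transfected with siRNA at 100 nM and cultured 48h at 37 degrees C. Pam3CSK4 was added for 5 hours; LipidA transfection followed for 24 hour. IL-1a was then measured by HTRF.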

Sequence	z-score
CGGUUCCACUUCAAAUGACTT against Hsd17b2	0.72 (inactive)
GGAUGUUAACAUUGAGCAATT against Asb11	-0.0828 (inactive)
GGCUGGAGAAAAUGAUGAATT against Rwdd1	-0.267 (inactive)
GCAUAAACUAACCACUUAGTT against Evi2b	-1.77 (inactive)
GGUCAAGAGGGAAAACUUUTT against Ctps	0.0558 (inactive)
GGUUUCAAUAAUCCAGGAATT against Naa16	0.352 (inactive)
UGUGCCCUAUAGAACCUGUTT against Krtap13-1	0.394 (inactive)
GGACCGGUGUCUAAUCAGCTT against Capn10	1.75 (inactive)
CCCAGUUGACAGGAGACCATT against Hps6	1.13 (inactive)
GGAUAUAACUGCUAUGGUUTT against Rhebl1	-0.241 (inactive)
GGGACCAGAGGAAACAGAATT against Tnfsf13b	-2.21 (active)
GUAAGUUGUUUGAGGAAAGTT against Defb3	2.08 (active)
GGAGUUCACUGUGCUGAUGTT against Ppbp	-0.536 (inactive)
GGCAAAAGAAUCGUUCUCATT against Ppat	-0.848 (inactive)
GACUCCCAGCUGGCUAUGATT against Ifna9	0.583 (inactive)
GGUUCUUGCUGAGAGCAUGTT against Rft1	0.943 (inactive)
GGCAAAAAAAACUGCUAUATT against Adgrg7	3.36 (active)
CCAAUAAGUGACCUUUUUUTT against Tmprss11b	-0.989 (inactive)
GGUCAACAGAAUGAAAAAUTT against Runx1t1	-0.211 (inactive)
GCUAUAGACAAGGAGAGUATT against Galnt6	0.62 (inactive)
GGCAGUGGCUUGGAUAAAUTT against Amdhd2	-0.609 (inactive)
GCAAGUGUAGAUAAAGUAUTT against Msi2	0.751 (inactive)

Sequence	z-score
GGGAAGGAAGAAUUUAUUUTT against 6430571L13Rik	1.24 (inactive)
GCCACUUACACUUACUUGATT against Olfr1331	-0.15 (inactive)
GCGGCUUAUGUCUCAAAUUTT against Gcdh	2.34 (active)
GGUACUACACCUUUGAUGATT against Fibp	-0.497 (inactive)
GCACUUAGUCCUACAUGACTT against Fut1	-1.21 (inactive)
CCUAGAUGACACUUGGGUGTT against Nup35	-1.4 (inactive)
GGAAAUGCAGUUGUGAAUGTT against Rab4a	-2.03 (active)
GGGAGAAAGAUUGUAACUATT against 1110032A03Rik	-1.05 (inactive)
CCACUUCAGUAUUUGGCUUTT against Tas2r137	-0.404 (inactive)
GGAGGACUAGGAGUGAUUGTT against Fggy	-0.363 (inactive)
GCUUAUGUUAAACCAGAGATT against Syt8	0.0449 (inactive)
GGUUUCUGCCAUCCAUCAGTT against Zfa-ps	-0.705 (inactive)
CGUGAUGAGUGAAAAUGAUTT against Cd34	-2.12 (active)
CCCUUUCAACCAUUAAGCUTT against Kcns2	0.243 (inactive)
GCAAGACUCUACACAUCACTT against Nox4	0.0384 (inactive)
GCGAGAGUCACAAAGUGCATT against Rcc1l	1.35 (inactive)
GGAAAACUUUAGCUACAAATT against Ppp4r4	-0.231 (inactive)
GCAUGAGAGGUUUCAGUAUTT against Rnf150	0.454 (inactive)
GUCUAUCUUCAGCACAAACTT against Klrc3	2.12 (active)
GGAGUGACAAAAAUGUCGGTT against Snx13	-0.56 (inactive)
CCUACUCCACGGGUAUUUUTT against 1700065D16Rik	-0.331 (inactive)
CGGGCAUGAUGAAUCGAUGTT against Ldhd	1.83 (inactive)

Sequence	z-score
CCUAUCUUCCUGAAUACAUTT against Aqp7	2.71 (active)
GGAAUAUGACUUCAAGAUGTT against Lmnb2	4.28 (active)
GGAAGCUGGCAAGUUUAUGTT against Cfap161	-0.159 (inactive)
GUUCCCUGCCUGGCAGAAUTT against Foxd2	3.8 (active)
GGCAUGGAGAGAAGAAAAGTT against Rassf7	-0.433 (inactive)
GCUAUAAUGCUGGAGUCAATT against P3h2	0.27 (inactive)
GGUGUUGUAAAAUUCCUCATT against Ncoa7	-2.08 (active)
GUCAAAGCACCAUUUGAGUTT against Vmn1r8	-0.842 (inactive)
CCCUAGAGAUGGUGGGUCUTT against Olfr934	-0.484 (inactive)
GGAGAAAACUUAGAUUACCTT against Ppil4	2.15 (active)
GCCUGAUCGAUACGUGAUCTT against Naaladl1	3.35 (active)
CGAACAGUGCUUCGUAUGUTT against Lims1	-1.04 (inactive)
GGAGGACCAUUGUAAGUAGTT against 9930022D16Rik	2.17 (active)
GCACAAGAGGUAUCCUUGCTT against Gm5111	0.000682 (inactive)
CCGAAUUUCUCCUAUUGGGTT against Olfr106-ps	-0.241 (inactive)
CGUAGAUCUGGAUUGCUUUTT against Poli	1.74 (inactive)
GGAUGAUGAAUGCAAUUAATT against Eed	-0.882 (inactive)
CACAGAACAUCAUCUCCCATT against Olfr887	-2.79 (active)
GGAUCCAGAAAGUCCAGAUTT against Nt5c3b	0.918 (inactive)
GGCUGUGUAUUACUGCGCUTT against Vpreb2	-0.236 (inactive)
GUUAACCCUGAGCCUAAACTT against Spata3	0.356 (inactive)
GCAACAACCACCAAAUCUATT against Prol1	-1.53 (inactive)

Sequence	z-score
GGCUUAAUUACACAUGUUCTT against Il6	-1.09 (inactive)
GGAAGUGGACCAUUUCUUUTT against Olfr1359	0.719 (inactive)
GGGUUCCAGUUUGUUUCCUTT against Cnbp	-0.901 (inactive)
GGAUGAUUGCUGACGUGGATT against Bax	0.299 (inactive)
GGUCUUGGAUGCAAACGAUTT against Pcdhga2	0.518 (inactive)
GCAACAGUUGGUCUAAAAUTT against Psma1	-2.11 (active)
CGCACUGGAUAAUAUCAGCTT against Dok5	0.0135 (inactive)
GGUUUGAGAGUGGUAAUCUTT against Agbl3	2.17 (active)
GGUGGAGUCUGAACUUAAUTT against Nfatc4	-0.0623 (inactive)
GGUCGUCCAGCUGAAGAACTT against Mecr	0.721 (inactive)
CCUGACAGACCGACAAGUGTT against Hoxc11	-2 (active)
GGAGGGUCGGCUUAUAAUUTT against Adam6b	2.16 (active)
GGGACAACGCACUCCAACATT against 1810024B03Rik	0.904 (inactive)
GAUCAUCACAGAGGUCCAGTT against Fabp6	0.308 (inactive)
GGUCCCAGACUGAGUGAAATT against Epo	-0.302 (inactive)
GGCUUUGGCAUGAUUGGCCTT against Tmem214	-2.72 (active)
GGAUUUCUACCAGCUCGUGTT against Pop5	1.62 (inactive)
GGCAAGGAUAAGACAGUAGTT against Hs3st3b1	-0.354 (inactive)
CCCACUCCUUCUAAAAGUUTT against Cyp3a13	-0.909 (inactive)
GUAGUAACCAGAUCUUAUATT against Vmn1r29	0.496 (inactive)
GGGACGUAAAUCAAAUGAATT against P2ry12	0.096 (inactive)
GGGAAUUGAUGAAAGCUCUTT against Gigyf2	-0.369 (inactive)

Sequence	z-score
GGAUAAGACCAUCAGAUUATT against Wdr31	1.18 (inactive)
GCAUGUUUACCUCAAAGUGTT against Cd209e	0.843 (inactive)
GGACACUUCCAAGUAUUGGTT against Tns1	-2.11 (active)
GCCUGACGAAGGUUUCUAUTT against Neo1	-0.114 (inactive)
GGAUAUCUCACUGCUUUUATT against Mpp5	2.13 (active)
GCCUAUCAGUAUCAUAGUUTT against Dnajc10	0.905 (inactive)
GGAAAGAGCAAACAGUUCCTT against Il1f6	-2.09 (active)
GGACAGGAAGAAAAGAAACTT against Vmn2r-ps11	-1.19 (inactive)
GCCACACACCUUCUAUAAUTT against Ptprs	-0.62 (inactive)
GGAUGAAAUCGCCAUAUGUTT against Snrnp48	-1.89 (inactive)
GGUGAGAUUACUGAAAGAATT against Plod2	-0.0899 (inactive)
GGACAUUUUUGUCUCUAAATT against Pacc1	0.167 (inactive)
GGAUUACGCAGAUUCCAUUTT against Rab22a	-0.474 (inactive)
GGGAUUAAAAUCCUAUCUUTT against Eva1a	0.857 (inactive)
GCAACUGAGGCUUUCUUUGTT against Copg1	-1.53 (inactive)
GAAGGAAGAAUAUUGGCCCTT against Il17rd	-1.88 (inactive)
GGAUCAUGUCAUCACAAAATT against Fzd3	-0.319 (inactive)
GGACUUCUUCGAUUGUUCUTT against Chchd1	0.475 (inactive)
GGAGAAUGAGUGGUAUCUGTT against Msh2	-1.48 (inactive)
GCAGAAAGAAACGUAAAUGTT against Dhx57	0.464 (inactive)
